# According to PubChem BioAssay AID1572 (National Center for Advancing Translational Sciences (NCATS), 2009):
# Records with an inconclusive call do not appear. A number with no mark means an inactive call. Activity calls are given as the source filed them. Calls follow the shape of the dose curve; as a rule, active = well fitted curve in either direction with a large enough effect; inconclusive = small, poorly fitted or top-dose-only effect; inactive = flat fitted curve, though single readings scatter.
# Experiment: Total Fluorescence Confirmation Counterscreen for Inhibitors of the Interaction of Thyroid Hormone Receptor and Steroid Receptor Coregulator 2
# Details: Texas Red total fluorescence, TRbeta/SRC2 FP artifact counterscreen; series mostly up to 92.2 µM; total fluorescence change, both ways: at the top concentration
# Source text: NIH Molecular Libraries Probe Production Network [MLPCN] NIH Chemical Genomics Center [NCGC] MLPCN Grant: DK058080 Assay Provider: R. Kip Guy, St. Jude Children's Research Hospital NCGC Assay Overview: Thyroid receptor (TR) regulates many homeostatic processes including basal metabolism, cardiovascular function, body weight, and lipid trafficking. TR modulators are potential therapeutics for obesity and hyperlipidemias but current thyroid analogs have undesirable side effects, particularly cardiac stimulation. To identify inhibitors that specifically prevent the interaction of TR with the steroid receptor coregulator 2 (SRC2), a fluorescence polarization assay was screened. This assay detects interaction of the ligand-binding domain of human TRbeta with a Texas Red labeled SRC2 peptide, corresponding to a 20 amino acid region of the nuclear receptor interaction domain (Arnold et al., 2006). Total fluorescence (555 nm excitation and 632 nm emission) was measured to identify potential fluorescent and light absorbing compounds. Such compounds may be artifacts that interfere with the fluorescence polarization assay. This assay is a confirmation assay for AID 1479. Arnold, L. A.; Estebanez-Perpina, E.; Togashi, M.; Shelat, A.; Ocasio, C. A.; McReynolds, A. C.; Nguyen, P.; Baxter, J. D.; Fletterick, R. J.; Webb, P.; Guy, R. K. A high-throughput screening method to identify small molecule inhibitors of thyroid hormone receptor coactivator binding. Sci STKE 2006, p 13.
# NCGC Assay Protocol Summary: For screening, 5 uL/well 0.6 uM TRbeta and 20 nM SRC2 Texas Red in protein buffer (20mM Tris hydrochloride, 100mM NaCl, 10% glycerol, 1mM EDTA, 0.01% NP-40, 1mM DTT, 1uM T3 and 5% DMSO) was dispensed into black solid 1536-well plates (Grenier) using a solenoid-based dispenser. Following transfer of 23 nL compound or DMSO vehicle by a pin tool, the plates were centrifuged 15 s at 1000 RPM and incubated 5 hr at ambient temperature. The plates were read by an Envision (Perkin Elmer) to detect fluorescence polarization of SRC2 Texas Red (555 nm excitation and 632 nm emission). Data were normalized to unbound (all components except TRbeta) and bound SRC2 Texas Red controls. Total fluorescence (TF) was calculated as follows: TF = S + 2P where S and P are fluorescence readings in the parallel and perpendicular channels, respectively. In this assay, we provide % activity data for each concentration as well as potencies for the active compounds.
Compound,"total fluorescence change, both ways",outcome
Cc1[nH]n(-c2ccccc2)c(=O)c1C(c1ccc([N+](=O)[O-])cc1)c1c(C)[nH]n(-c2ccccc2)c1=O,-23.2%,
CCn1nc(-c2cccs2)nc2c(=O)n(C)c(=O)nc1-2,-0.774%,
CCCCCn1c(N)c(C(=O)NCc2cccs2)c2nc3ccccc3nc21,6.05%,
CN1CC[C@@]2(C)c3cc(O)ccc3N(C)C2O1 (stereo partly specified),1.51% [at 184 µM],
O=C(O)CC1OCC=C2CN3CCC45C6=CC(=O)C(=O)C([N+](=O)[O-])=C6NC4C1C2CC35 (stereo unspecified),,inactive
COP(=S)(OC)Oc1ccc([N+](=O)[O-])cc1,8.92% [at 184 µM],
